Reference: PMC12136788
Positions count from the first letter of the chain named. Over roughly 24,000 sequences, “enrichment r” has its median near 0.99; the highest 2% begin near 3.7. The list comes from a sample in which the highest values are over-represented; it also holds similar and randomly drawn sequences.

T1: UNK ZnF1-3 (human, UniProt Q9C0B0 31-174)
T1 sequence: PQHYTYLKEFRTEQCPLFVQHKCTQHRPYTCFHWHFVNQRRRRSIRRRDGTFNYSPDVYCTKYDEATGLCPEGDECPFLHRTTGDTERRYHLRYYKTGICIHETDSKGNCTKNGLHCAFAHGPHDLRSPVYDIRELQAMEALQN

B1: chr2:48035047:48035048:-_ENSG00000138081_ENST00000403359|hu_hu|motif|central (ssRNA)
RNA: GGGAGUUCUACAGUCCGACGAUCACAAAAUUGCAGCUUAUUUUCUUCACUUCUGUCCCUUCAAGUCUUUACACAGUAAUGCGGAAACACCCAGCUUUGAGAUCCUGAGUCAAUAUAUUGCCACUUUCUUUUUGGUAGCUUGAGCAACAGAGGAUUGAGCAUCA
B2: 173052199_173052319_2237_3pUTR_ENSMUSG00000038400_ENSMUST00000036248|mouse|control|control (ssRNA)
RNA: GGGAGUUCUACAGUCCGACGAUCCUGUAUCCACCUGGCACCAAAUUCGGGGACUGCUUUGGCUUUGGGGAUGCACCUUGCCCCCAAACACUGAACCUUCAUAGUUUUUGUGUUUUAAAGAGGAAGAAAAAAAAAAAAACUAAGCAACAGAGGAUUGAGCAUCA
B3: chr7:72441615:72441616:-_ENSMUSG00000030516_ENSMUST00000102592|mus_hu|FALSE|FALSE (ssRNA)
RNA: GGGAGUUCUACAGUCCGACGAUCAAAAUUUUCAAAUGCAUAGCCAGAAAGAACAGAAAACCACCACUGCCCCUUGUCAAAAAAAAAAAAAAAGAAAAGAAAAGAAAAGAAAAAAAUAUCCCCAAAUCACACCACUAUUUUCUUCAACAGAGGAUUGAGCAUCA
B4: chr17:56552419:56552420:-_ENSMUSG00000013236_ENSMUST00000086828|mus_mus|mus_mus_mus_hu_False|38_58 (ssRNA)
RNA: GGGAGUUCUACAGUCCGACGAUCAAAAAAUACACUAUUUAAAAAAAAUGAAAUGUCACGGGAUACAGUUACACUGACACUAUUAAAAGAAAGCUGGAAAAAAAAUGCAGCCCAGUGUCCCCAGGCUGCAGAGCGGGGAGGAGCCAACAGAGGAUUGAGCAUCA
B5: 14336767_14358337_2061_CDS_ENSG00000038382_ENST00000344204|human|control|control (ssRNA)
RNA: GGGAGUUCUACAGUCCGACGAUCAUACACGUCGUCCAGCAGCUCCUUCUGCAGCUCCUCCAGCCACGUCCACAGCUCUUUCACAUGGGUGUGAAAGGACACUGACAUGUCCAGUAGGAUCUUUCGCUGCUCAACACGCCGAACCAACAGAGGAUUGAGCAUCA
B6: chr2:71272186:71272187:+_ENSMUSG00000027018_ENSMUST00000028408|mus_mus|FALSE|FALSE (ssRNA)
RNA: GGGAGUUCUACAGUCCGACGAUCCUGUGCCUGUAUUGCCAUAUCUUCACUGAAUCCUUGCAGUAAUCUUUCCCGGGAGAAACUGGGCAAAAAUUGACAAAACUUCACAAGCACAAAGUCUCUUAGUUUCAAAUAGCUUCUGGACAACAGAGGAUUGAGCAUCA
B7: chr7:117185563:117185564:+_ENSMUSG00000066232_ENSMUST00000084731|mus_mus|FALSE|FALSE (ssRNA)
RNA: GGGAGUUCUACAGUCCGACGAUCGGGCUUCAGGUUCUUCCACGUAAGUGCAUGGGAAACUCCUUGAUUAAUAUAAUUUAAUGUCUGCUGUAAAACUCGAGGCGCCAUAUAUUGUUUUUCCUUGUACUGAUAUAACACUUUCAACAACAGAGGAUUGAGCAUCA
B8: chr10:7433921:7433922:+_ENSMUSG00000040021_ENSMUST00000165952|mus_mus|motif|central (ssRNA)
RNA: GGGAGUUCUACAGUCCGACGAUCGCUUUGUGUAUGUUAGGCAAGUGCUCUACCACUGAGCCAUAUCCUUAGCCCCGGGAAAAUGUACUUUCUUAGUGAGUACAUACACGUAAAUUAAAAAAAAAAAUUACAAACUGAAAAUAACAACAGAGGAUUGAGCAUCA
B9: chr10:7433921:7433922:+_ENSMUSG00000040021_ENSMUST00000165952|mus_mus|FALSE|FALSE (ssRNA)
RNA: B8 RNA with G76U, G77A
B10: chr11:134117569:134117570:+_ENSG00000151502_ENST00000281187|hu_hu|motif|central (ssRNA)
RNA: GGGAGUUCUACAGUCCGACGAUCAGAAACAUGUAAACACUGCAGCUGCUUAAUUACAAGUUGCACUGCUUGAUUUAGUACCGGUGCACUCCCAGGUUUGGGGACCUUAAGAGAGGGGGACAGGAGCCUCCCCUCACUUUCACACAACAGAGGAUUGAGCAUCA
B11: chr18:65376317:65376318:+_ENSMUSG00000024589_ENSMUST00000163516|mus_hu|FALSE|FALSE (ssRNA)
RNA: GGGAGUUCUACAGUCCGACGAUCUUUCAUGCCAACAGGAAGCUAACCCUUUUCUAGAAAACGUUCUCCAAGCUCCCGUCCUAAUGCUGUGGCACUUUCUCUGACAUACUGAGAACACUCUGGGGUGGGGGUGUGUGUAUGCAACAACAGAGGAUUGAGCAUCA
B12: 56885736_56885856_9979_3pUTR_ENSMUSG00000055296_ENSMUST00000068792|mouse|control|control (ssRNA)
RNA: GGGAGUUCUACAGUCCGACGAUCAUCUUAUAUUGAUCUAGAUUUGACCACAGAUAAACCUUGUACUGCCUAGUCUUGUGUCAACUUGACACAGCUGGAGUUAUCACAGAGAAAGGAGCUUCAGUUGAGGAAAUGCCUCCAUGACAACAGAGGAUUGAGCAUCA
B13: chr1:60041781:60041782:+_ENSMUSG00000041040_ENSMUST00000036540|mus_mus|motif|central (ssRNA)
RNA: GGGAGUUCUACAGUCCGACGAUCUUAAGGAGUGAAUCUCAACUUUACAAAUUUAGUAAUGGCAAGUUUACUUUAGUUUCCGGAAAGAAAACCUCAGGAUCUCAGUUCAAUCCCAGACAGAGAAAGCUCUCCAUGGGGCCACUGCAACAGAGGAUUGAGCAUCA
B14: chr11:75578338:75578339:+_ENSMUSG00000020849_ENSMUST00000067664|perfect_dup|FALSE|FALSE (ssRNA)
RNA: GGGAGUUCUACAGUCCGACGAUCUUAAGAACUUUUGAAAACUGUUUAAAAAAAAAAAAAAAAAACCAACAGGGCAGGAACCUAAAUUCUGAGACCAAAUGUAAAAGUCAGAUUUGGUGGUUCUCAGUGACAAUGGGGAGUUUCCAACAGAGGAUUGAGCAUCA
B15: chr13:31725248:31725249:-_ENSG00000120694_ENST00000320027|perfect_dup|motif|central (ssRNA)
RNA: GGGAGUUCUACAGUCCGACGAUCUUUGGAUUUUGCAUCCAAUUUGUACUUGGUUUUAAAUUCAGCACAAAAAUGUUCGGCGGGCUUCUCAUCAAAGUUCUUUCCUCCUAAGAAGGGAUCAAAAGCUGUGCCUAGAACCUUCAGCAACAGAGGAUUGAGCAUCA
B16: chr13:99559765:99559766:-_ENSMUSG00000041685_ENSMUST00000040340|mus_mus|motif|central (ssRNA)
RNA: GGGAGUUCUACAGUCCGACGAUCCUGAACUUCCUUUAUUAAUUCCUGUAAUUUUCUAACAAGAUCCAAAUGACAAUUUGCGGAUUUCUCUGUAGAUGUUUUGAAUACAUCCCACAUUGGUGCAAAUGUUCCAAGUUGUGAAUACAACAGAGGAUUGAGCAUCA
B17: chr2:35037708:35037709:-_ENSMUSG00000026878_ENSMUST00000028238|mus_hu|FALSE|FALSE (ssRNA)
RNA: GGGAGUUCUACAGUCCGACGAUCCUGUUUUUACAACAGAGUUUUUUCUUUUUUUUUAAUUAAACCCAGUAAGAUGUACAGAAGACAAUGAGGCAGUAAAAAGUACUGCUUCCAACAGACAGAGGUGAAAGGUCAAAUGAGGGGCAACAGAGGAUUGAGCAUCA
B18: chr11:75578338:75578339:+_ENSMUSG00000020849_ENSMUST00000067664|perfect_dup|motif|central (ssRNA)
RNA: B14 RNA with U82G, A83G

The binders below were run against T1, UNK ZnF1-3 (assay: nsRBNS (natural sequence RNA bind-n-seq); RBNS binding buffer (assumed for nsRBNS): 25 mM Tris pH 7.5, 150 mM KCl, 3 mM MgCl2, 0.01% Triton X-100, 500 ug/ml BSA, 20 U/ml SUPERase-In, 4 C; UNK is unkempt and MSI1 is Musashi-1; names of the RNAs are library labels; protein concentration not given here; high values mean tight binding).

Binder	binding signal [enrichment R]
B1	0.585
B2	2.34
B3	5.91
B4	9.74
B5	0.394
B6	1.25
B7	1.59
B8	5.64
B9	8.06
B10	0.758
B11	0.949
B12	1.28
B13	0.919
B14	4.7
B15	1.17
B16	0.623
B17	1.64
B18	5.06
